# Six1-Eya2 inh: Six1/Eya2 interaction inhibition | activity change, % (test concentration not listed) | 0.56% of 360,000 active | AlphaScreen GST-Six1/His-Eya2 binding, biochemical; active compounds read low | Q15475+O00167; in the data active = activity change below about -65%; inconclusive = mostly about -30% to -63%
#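 AlphaScreen luminescence read after one hour at 37 °C in darkness. Pin-transferred compounds met GST-Six1 and His-Eya2 protein (5X stock 250 nM/500 nM) plus glutathione donor and Ni-chelate acceptor beads (5X, 50 ug/mL).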
# DT40 TDP1 CPT: DT40-hTDP1 cell growth loss with CPT; AID 686979; 12% of 420,000 active; chicken DT40 Tdp1-/-;hTDP1 cells + 20 nM CPT, ATP luminescence, 48 h; Potency, µM (doses to about 46.2 µM), inactives show at the highest dose activity change, negative = growth inhibition, hits mostly inhibitors; also: potency is read from the fitted curve at half-maximal effect; nearly all actives have a fitted effect of over 55% in size
#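 Cell growth measured by CellTiter-Glo luminescence after a minimum 48 h, 37 C compound exposure with 20 nM CPT in Tdp1-knockout DT40 cells stably expressing hTDP1, seeded 400/well; qHTS titration format.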
# IL1B secr inh: inflammasome signaling inhibition, IL-1 beta readout; THP-1 LPS/ATP IL-1B secretion, AlphaLISA, 16 h; active compounds read low; activity change, % at 57.5 µM; 4.7% of 360,000 active; AID 743279; in the data active = activity change below about -50%; inconclusive = mostly about -30% to -49%
#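 THP-1 cells pretreated 1 hr with compounds (up to 57.5 uM final), then stimulated with LPS (250 ng/mL final) plus ATP (1.25 mM final); secreted IL-1B measured by AlphaLISA after 16 hr, decreased signal indicating inhibition.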
# TDP1 inh: blocks human tyrosyl-DNA phosphodiesterase 1 | Potency, µM (titrated, usually from 130 µM), for the others: at the highest dose activity change, negative = inhibition, actives largely listed as inhibitors | 0.28% of 350,000 active | AID 485290 | recombinant TDP1, AlphaScreen DNA substrate cleavage; also: potency is read from the fitted curve at half-maximal effect; nearly all actives have a fitted effect of over 40% in size
# Target sequence (Q9NUW8 whole entry, looked up): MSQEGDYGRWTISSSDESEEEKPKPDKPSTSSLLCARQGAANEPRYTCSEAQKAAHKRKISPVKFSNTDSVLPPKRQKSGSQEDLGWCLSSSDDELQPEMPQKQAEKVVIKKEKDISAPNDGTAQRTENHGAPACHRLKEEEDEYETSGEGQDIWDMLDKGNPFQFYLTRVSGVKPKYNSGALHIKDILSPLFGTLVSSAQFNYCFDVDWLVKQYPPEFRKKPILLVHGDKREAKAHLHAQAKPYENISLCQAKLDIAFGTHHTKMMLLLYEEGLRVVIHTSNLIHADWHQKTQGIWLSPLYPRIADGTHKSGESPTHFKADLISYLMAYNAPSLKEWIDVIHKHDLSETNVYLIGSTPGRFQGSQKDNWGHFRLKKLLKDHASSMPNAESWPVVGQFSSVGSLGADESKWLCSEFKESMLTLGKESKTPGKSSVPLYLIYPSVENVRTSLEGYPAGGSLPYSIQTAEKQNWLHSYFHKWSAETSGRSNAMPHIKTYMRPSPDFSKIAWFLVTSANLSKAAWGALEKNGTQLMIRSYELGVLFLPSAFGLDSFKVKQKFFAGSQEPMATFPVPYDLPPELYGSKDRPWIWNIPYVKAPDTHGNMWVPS
#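 Signal: AlphaScreen proximity between streptavidin donor and anti-FITC acceptor beads on intact substrate. Reaction: Tdp1 1 nM, substrate 15 nM final, 5 min RT after 15 min compound preincubation.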
# TDP1 cell noCPT: qHTS for Inhibitors of human tyrosyl-DNA phosphodiesterase 1 (TDP1): qHTS in cells in absence of CPT | DT40 Tdp1-/- hTDP1 cells, no CPT, ATP luminescence, 48 h | Potency, µM (highest dose often 46.2 µM), inactives show at the top dose activity change, negative = growth inhibition, usual class: inhibitors | 15% of 420,000 active; also: potency is read from the fitted curve at half-maximal effect; nearly all actives have a fitted effect of over 55% in size
#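 Camptothecin absent (DMSO only). Human TDP1-complemented DT40 knockout cells, 400 cells/well, 37 °C for minimum 48 hr; ATP measured via CellTiter-Glo, 30 min dark incubation, luminescence.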
# CtBP-E1A blk: CtBP/E1A binding inhibition. activity change, % (concentration not given with the values). AlphaScreen GST-E1A/His-CtBP binding, 1536-well; active compounds read low. 0.49% of 340,000 active; in the data active = activity change below about -65%; inconclusive = mostly about -30% to -63%
#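 Steps: dispense buffer (Tris pH 8.0, NaCl 300 mM, TCEP 1 mM, BSA, Tween 20); add 5X protein mix (GST-E1A, His-CtBP, 125 nM each); pin 23 nL compound; 2 h at 37 °C, dark; add 5X beads (50 ug/mL); 1 h; read.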
# Starred values were filed as active, the others as inactive; u = inconclusive; x = no result given; ! = not active in a repeat; [ ] = another dose, or the depositor's remark. Hits are enriched below; roughly 18% of the tested compounds scored in any of these assays. Unless noted, calls follow the shape of the dose curve; as a rule, active = well fitted curve in the direction sought with a large enough effect; inconclusive = small, poorly fitted or top-dose-only effect, or another doubt; inactive = no such curve, though single readings can be large; an effect the other way counts as inactive or inconclusive. % is scaled to controls: 0 for no effect and ±100 for the full control effect.
SMILES,Six1-Eya2 inh,DT40 TDP1 CPT,IL1B secr inh,TDP1 inh,TDP1 cell noCPT,CtBP-E1A blk
Cc1cccc(C)c1NC(=O)Cn1c(=O)n(Cc2ccccc2)c(=O)c2c(C)c(C(=O)N(C)C)sc21,x,16µM*,x,0%,u,x
O=C(NCCCN1CCOCC1)c1ccccc1N1C(=O)[C@@H]2Cc3c([nH]c4ccccc34)C(c3cccc(Cl)c3)N2C1=O (stereo partly drawn),-15,9.2µM*,39,x,10µM*,-1
O=C(CN1C(=O)CCC1=O)Nc1ccc(Cc2ccc(NC(=O)CN3C(=O)CCC3=O)cc2)cc1,-1,16%,-69*,9%,8%,1
Cc1cc(C)c(S(=O)(=O)NCCOc2ccccc2)c(C)c1-n1cnnn1,-6,0%,-11,5%,-26%,-8
CCCCCCCCN1C(=O)[C@H](CC(=O)N2CCSCC2)C[C@@]2(C(=O)OC)CC(C)(C)CC=C12,-10,u,-20,x,16µM*,-4
COc1ccc(-c2csc(N(CC3CCCO3)C(=O)c3ccco3)n2)cc1 (stereo not drawn),-10,21µM*,-15,0%,21µM*,-5
O=S(=O)(c1ccccc1)N1CCCCC1CCc1ccccc1 (stereo not drawn),40,u,-29,x,13µM*,5
COC(=O)COc1ccc(/C=N/NS(=O)(=O)c2ccccc2)cc1,-5,1%,-92*,x,-13%,-1
COC(=O)C1=NN(C(=O)c2cccc(Cl)c2)C(O)(C(C)(C)C)C1 (stereo not drawn),0,-1%,44,5%,-20%,6
CC(C)OC(=O)N(C)c1ccc(C(O)(C(F)(F)F)C(F)(F)F)cc1,2,u,u,4%,u,6
COc1ccccc1NC(=O)N(CCCN1CCOCC1)Cc1cc2cc3c(cc2[nH]c1=O)OCO3,20,-16%,-17,-4%,u,-1
COC(=O)c1c(C)oc2c1cc(NS(=O)(=O)c1c(C)cc(C)cc1C)c1ccccc12,x,12µM*,x,x,21µM*,x
COc1cccc(/C=N/NC(N)=S)c1OCc1ccccc1Cl,-16,2.9µM*,-14,7%,4.1µM*,-18
CC1(C(=O)NCc2ccc3c(c2)OCO3)CCN1C(=O)CCc1ccc(Cl)cc1Cl (stereo not drawn),-1,21µM*,-15,x,15µM*,1
Cc1cccc(/C=N/NC(=O)c2cccc([N+](=O)[O-])c2)n1,u,18µM*,-10,10%,21µM*,-22
COc1ccc(-c2csc3ncnc(Nc4cccc(OC)c4)c23)cc1,x,u,x,4%,u,x
Cc1cccc(OCc2nnc(SCC(=O)N3CC(=O)Nc4ccccc43)o2)c1,1,-8%,10,5%,-26%,1
CC(C)CC(=O)Nc1ccccc1N1CCN(c2ccc(F)cc2)CC1,-5,18µM*,0,4%,u,-20
OC(c1ccc(F)cc1)C(CN1CCOCC1)c1ccccc1 (stereo not drawn),-8,-30%,19,x,u,4
Cc1ccc(C(=O)NC(=S)Nc2ccc(CN3CCOCC3)cc2)cc1,2,21µM*,-29,7%,u,1
NS(=O)(=O)OCCCc1ccccc1,7,u,20,x,-11%,3
CCN1CCN(CC(=O)N2CCCC(C(=O)c3ccc(Oc4ccccc4)cc3)C2)CC1 (stereo not drawn),-2,u,-14,11%,u,x
CC(C)(C)C(=O)Cn1ncc(N2CCCC2)c(Br)c1=O,-1,10%,8,-4%,-13%,7
CC(=O)N1CCCc2ccc(NS(=O)(=O)c3ccc(C)c(C)c3)cc21,2,12µM*!,29,6%,u,-2
COCCSc1nnc(NC(=O)c2ccc([N+](=O)[O-])cc2)s1,0,5%,-2,-1%,-5%,x
SMILES,Six1-Eya2 inh,DT40 TDP1 CPT,IL1B secr inh,TDP1 inh,TDP1 cell noCPT,CtBP-E1A blk
Cc1cc(=O)nc2c3ccccc3n(CC(=O)NC(C)c3ccc4c(c3)OCCO4)n12 (stereo not drawn),0,u,29,5%,-17%,-4
O=C(Cn1cncn1)c1ccc(Cl)cc1,2,-16%,-3,x,-7%,0
Clc1ccc(C2[C@H]3CN(Cc4ccc(-c5ccccc5)cc4)[C@H](c4ccccc4)C34CC2(c2cccnc2)C4)cn1 (stereo partly drawn),x,x,x,14%,x,x
Cc1ccccc1C(=O)Nc1cccc(NC(=O)c2cccnc2)c1,0,-4%,13,9%,-17%,-1
Cc1nc2c(C)cccc2cc1C(=O)N/N=C/c1ccc(C(=O)O)cc1,-8,u,22,-3%,u,x
Cc1ccc(CN(C)C(=O)COC(=O)CSc2ccc([N+](=O)[O-])cc2)cc1,-12,u,4,6%,16µM*,-3
O=c1[nH]c(/C=C\c2ccc(O)c(O)c2)nc(O)c1[N+](=O)[O-],-23,-11%,12,u,-7%,u
CCCc1ccc(-c2cc(C(=O)NC3=NCCS3)c3ccccc3n2)cc1,2,u,-53*,3%,u,-16
N/C(COc1ccc(Cl)cc1Cl)=N\O,4,2%,-13,5%,-9%,x
COC(=O)c1ccc2nc(-c3ccc(F)cc3)c(Cc3cccc(Cl)c3)n2c1,7,u,30,x,18µM*,-5
COc1ccc(CCNC(=O)c2cc([C@@H](NC(=O)OC(C)(C)C)C(C)C)sc2N)cc1OC,-15,16µM*,u,x,18µM*,-4
O=Cc1c(-c2ccccc2)nc2ccccn12,2,-6%,16,9%,10%,0
CCc1ccc2c(c1)C(c1cccs1)=NNC(c1cccnc1)=N2,-14,-29%,-2,5%,-28%,-2
